Laboratory results as given in PubChem BioAssay AID1490 (National Center for Advancing Translational Sciences (NCATS), 2009).
“And” between values parts separate entries of the source, which are not always exact repeats. Identical values can stand only once. Hit rate of the full screen: of about 310,000 compounds, about 11,000 (3.5%) were called active. About 4% were inconclusive and are not listed. The call rests on the fitted dose curve; in most records, active means well fitted inhibition curve with a large enough effect; inconclusive means small, poorly fitted or top-dose-only effect, or another doubt; inactive means no such curve, though single readings can be large or run the other way. What follows is part of a selection rich in actives, with near analogues and random picks from the rest.

Target: 4'-phosphopantetheinyl transferase ffp (Bacillus subtilis) (UniProt Q9F4F7)
Test: qHTS Assay for Inhibitors of Bacillus subtilis Sfp phosphopantetheinyl transferase (PPTase);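 further: the enzyme is Sfp with the accession as filed and its product quenches rhodamine fluorescence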;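 on largest response in the series, negative = inhibition: 0% = enzyme reaction without inhibitor and -100% = no enzyme wells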
Conditions: Biochemical Sfp PPTase activity
Procedure, shortened: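 Fluorescence-quenching assay with 15 nM Sfp, 5 uM rhodamine-CoA and 12.5 uM BHQ-2-labelled ybbR peptide in pH 7.6 Hepes/MgCl2 buffer. Enzyme was pre-incubated with compound for 15 min at room temperature. Rate was taken from the 30-min fluorescence change (525/598 nm).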
Potency means the concentration at half of the fitted maximal effect.

SMILES | largest response in the series, negative = inhibition | Potency
COc1ccc(-c2c(C#Cc3ccccc3)c3ccccc3n2C)cc1 | -20.7% (inactive) | 
CCC1Sc2ccc(S(=O)(=O)CCC(=O)NCc3cccs3)cc2NC1=O (stereo not given) | 20.6% (inactive) | 
Nc1nnnn1/N=C/c1cccc(Br)c1 | 2.63% (inactive) | 
O=C(Cc1ccccc1)n1nc(-c2ccccc2)nc1NCc1ccco1 | 0.0328% (inactive) | 
COC(=O)CCCC1=CC2=CC(=O)C(C)(OC(=O)c3cccs3)C(=O)C2=CN1c1ccc(CO)cc1 (stereo not given) | -1.16% (inactive) | 
CCn1c(SCC(=O)Nc2ccc(Br)cc2)nc2sc3c(c2c1=O)CCN(C)C3 | 2.9% (inactive) | 
CCn1c(=O)c(=O)[nH]c2c(=O)oc3ccc(S(=O)(=O)Nc4ccc(OC)cc4)cc3c21 | 5.45% (inactive) | 
CC(C)NC(=O)COCc1cc(-c2ccc3c(c2)OCO3)on1 | 4.15% (inactive) | 
O=[N+]([O-])c1c(NCCO)cc(Sc2nc3ccccc3s2)c2nonc12 |  | 6.31 µM (active)
COc1ccc(C2/C=C\CN(C(=O)c3ccc(C)cc3)C(Cc3ccccc3)C(=O)N2Cc2ccc(F)cc2)cc1 (stereo not given) | -6.91% (inactive) | 
CC(Nc1nc(C(F)(F)F)nc2ccccc12)c1cccs1 (stereo not given) | 2.55% (inactive) | 
Cc1cc(C(F)(F)F)nn1-c1nc(-c2ccco2)cc(C(F)(F)F)n1 | 11.9% (inactive) | 
CC1=C(C(=O)Nc2ccccc2)C(c2cccs2)C(C#N)=C(SCC#N)N1 (stereo not given) |  | 39.8 µM (active)
CN(C)CCCNC(=S)N1CCN(c2nc(-c3ccccc3)cs2)CC1 | -3.69% (inactive) | 
c1csc(-c2cn3c(n2)SCC3)c1 |  | 79.4 µM (active)
Oc1ccc(/C=N/Nc2ccc(C(F)(F)F)cn2)cc1O |  | 28.2 µM (active)
C=CCOC(=O)NC(c1ccc(F)c(F)c1)C(C(=O)COC)C(=O)OC (stereo not given) | -7.09% (inactive) and 12.8% (inactive) | 
O=S(=O)(c1ccc(-c2ccno2)s1)N1CCCCC1 | 11.8% (inactive) | 
COc1ccc(-c2cc(C(=O)N(C)Cc3ccccc3)c3ccccc3n2)cc1 | -16.8% (inactive) | 
CCN1CCN(C(=O)C2CCN(S(=O)(=O)c3cc(Cl)ccc3Cl)CC2)CC1 | 7.6% (inactive) | 
O=C(COc1ccccc1Cl)N1CCCCCCC1 | 23.9% (inactive) | 
COc1ccc(C(=O)O/N=C(\N)c2ccccn2)cc1[N+](=O)[O-] | 9.71% (inactive) | 
Oc1ccc(Br)cc1/C=N/Nc1ccccn1 | 5.24% (inactive) | 
CCN(CC)C(=O)c1sc2nc(-c3ccccc3)ccc2c1N |  | 20 µM (active)
CC(=O)Nc1ccc(NC(=O)CSc2ncnc3c2cnn3Cc2ccccc2)cc1 | 13.9% (inactive) | 
COC(=O)c1cc(OCC(=O)NC2CCCc3ccccc32)cc(C(=O)OC)c1 (stereo not given) | -18.9% (inactive) | 
COc1ccc(CCNC(=O)c2c(C)nn(-c3ccccc3)c2Cl)cc1 | 9.27% (inactive) | 
C/C(=C\c1ccccc1)C1NC(=O)c2c(sc3c2CCCC3)N1 (stereo not given) | -9.45% (inactive) | 
COc1ccc(/C(C)=N\NC(=O)c2ccc(-c3ccccc3)cc2)c(F)c1 | 12.8% (inactive) | 
Cc1cc(-c2n[nH]c(=S)n2/N=C/c2ccco2)n[nH]1 |  | 79.4 µM (active)
